Results reported in PubChem BioAssay (NCI).
Compounds without any hit were thinned out: in the full panel of roughly 79,000, 15% have a hit. Unmarked numbers belong to inactive results. The source made the active and inactive calls. No stated cut-off is given here; in the data, active means growth inhibition above about 70%; inactive means the rest.

Tests used:
[1] = NCI Yeast Anticancer Drug Screen. Data for the rad50 strain (AID 155);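 further: 0% = growth of vehicle-only cultures of the same strain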; details: S. cerevisiae rad50 strain growth inhibition; at 50.0 µM; hits give high values
How it was run: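 Compounds were tested on a yeast strain with an engineered DNA damage repair alteration; the reported value is growth inhibition normalised to vehicle treatment.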

[2] = NCI Yeast Anticancer Drug Screen. Data for the mec2-1 strain (AID 157); details: S. cerevisiae mec2-1 strain, at 50.0 µM, hits give high values
How it was run: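 Compounds were applied to mec2-1 yeast cells. Their growth was then compared with that of vehicle-treated cultures to give growth inhibition.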

[3] = NCI Yeast Anticancer Drug Screen. Data for the sgs1 mgt1 strain (AID 161);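 further: 0% = growth of cultures given vehicle only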; details: S. cerevisiae sgs1 mgt1 strain, at 50.0 µM, hits give high values
How it was run: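 Growth of a repair-deficient yeast mutant was monitored after compound treatment and expressed as inhibition relative to vehicle-treated cultures.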

[4] = NCI Yeast Anticancer Drug Screen. Data for the cln2 rad14 strain (AID 165);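 further: 0% = growth equal to vehicle treated cultures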; details: S. cerevisiae cln2 rad14 strain, at 50.0 µM, hits give high values
How it was run: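 Strain: cln2 rad14 yeast, altered in cell cycle control and DNA damage repair. Read-out: growth inhibition vs vehicle.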

[5] = NCI Yeast Anticancer Drug Screen. Data for the bub3 strain (AID 167); details: S. cerevisiae bub3 mutant strain, at 50.0 µM, hits give high values
How it was run: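 Growth of a checkpoint-deficient yeast mutant is measured after compound exposure. Values represent inhibition relative to vehicle.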

[6] = NCI Yeast Anticancer Drug Screen. Data for the mlh1 rad18 strain (AID 175); details: S. cerevisiae mlh1 rad18 strain growth inhibition; at 50.0 µM; hits give high values
How it was run: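 A repair-deficient yeast strain is exposed to test compound, and growth is scored relative to vehicle-treated controls.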

Compound | growth inhibition [1] | growth inhibition [2] | growth inhibition [3] | growth inhibition [4] | growth inhibition [5] | growth inhibition [6]
Cn1ccc2c3ccsc3ccc21 | 21.8% | 6.35% | 4.55% | -5.5% | 4.3% | 1.05%
Cc1ccccc1C(=O)N1CCOCC1 | -10.9% | 3.7% | -0.1% | -13.4% | 16.1% | 21.4%
O=C(NC(=S)Nc1ccc(Cl)cc1C(=O)c1ccccc1)c1ccc(Cl)cc1Cl | -32% | 6.9% | -8.45% | 74.4% (active) | -3.05% | -1.15%
C=C(C)COC(CCC)OCC(=C)C | 6.85% | 8.1% | -8.45% | 8.85% | -2.3% | 21.1%
COC1C(/C=C/C(C)=O)OC2OC(C)(C)OC21 (stereo unspecified) | 1.7% | 1.35% | 3.85% | -9.45% | 2.3% | -1.55%
O=C(N/N=C/c1c(O)ccc2ccccc12)c1ccccc1 | 29% | 11.3% | 42.1% | 5% | 16.1% | 26.4%
CCOC(=O)CCCCCC(=O)OCC | 4% | 0.25% | -2.7% | 4.1% | 12.8% | 1.8%
Nc1cc(=O)[nH]c(=S)n1-c1ccccc1 | -7% | 2.5% | -12.2% | -16.1% | -2.5% | -9.65%
COc1cc([N+](=O)[O-])ccc1N=Cc1cccs1 | 19.4% | 22.8% | 34% | 0.25% | 18.3% | 27.9%
O=C(Cl)CN1C(=O)c2ccccc2C1=O | -12.1% | -24% | -14.5% | -14.3% | -12.3% | -0.25%
CCCCCCCC[N+](C)(C)CC#CC[N+](C)(C)CCCCCCCC | 46.2% | -14.3% | 13.9% | -1.65% | 11.1% | 44.1%
COc1ccc(OC)c(NC(=O)c2ccccc2Cl)c1 | -4.85% | -1.95% | 16.7% | -13% | 48.2% | -16.8%
CCCOC(=O)NC(C)C(=O)NC(CCC(=O)NC(CCCC(N)C(=O)O)C(=O)NC(C)C(=O)O)C(=O)O (stereo unspecified) | -20.8% | -19.9% | -37.6% | -9.25% | 21.6% | -10.8%
CC(C)(C)OC(=O)N/N=C(/N)Cc1ccc(Cl)cc1 | -4.05% | 19.4% | -6.2% | -13.9% | -14.2% | 6.4%
Nc1nc2ccccc2[nH]1 | 2.2% | -0.3% | -17.7% | 0.8% | -11.8% | 6.95%
CSc1ccc(NC(=O)CCc2ccccc2)cc1 | 7.7% | 6.45% | 13.2% | -4% | 41.5% | 24.1%
CC(NC(=O)N(C)C)NC(=O)N(C)C | -17.9% | -22.3% | -5.15% | -5.85% | -0.9% | -4.95%
CCn1c(C)nc2ccccc21 | -12.7% | -6.55% | 2.5% | -0.5% | -16.1% | 1.5%
CN(C)/C=C/c1ccnc2c1C(=O)c1ccccc1C2=O | 83.7% (active) | 90.5% (active) | 73.3% (active) | 67.8% | 75.5% (active) | 92.7% (active)
Cc1cc2oc(=O)cc(C(=O)O)c2c(=O)o1 | -15.8% | -9.55% | -13.2% | -17.6% | -8.85% | -16.1%
CC1(C)C(=O)c2cc3ccc4ccccc4c3cc2C(C)(C)C1(C)C | -1.25% | -4.25% | 1.2% | 43.6% | 2.75% | -7%

Compound | growth inhibition [1] | growth inhibition [2] | growth inhibition [3] | growth inhibition [4] | growth inhibition [5] | growth inhibition [6]
N#C/C(=C\c1c[nH]c2ccccc12)C(=O)c1ccc(O)c(O)c1 | -6.55% | 0.25% | -20.6% | 18.1% | 2.95% | -6.95%
CCN(CC)c1ccc2c(c1)Oc1ccc(N(C(C)=O)c3ccccc3)cc1C21OC(=O)c2ccccc21 (stereo unspecified) | 25.5% | 13.1% | 29.6% | 31% | 51.4% | 19.2%
CCN(CCC#N)c1cccc(C)c1 | -12.2% | 1.6% | -5.75% | 9.8% | -16.8% | -7.55%
Clc1ccc2ccc3ccc(Cl)nc3c2n1 | 18.5% | 20.4% | 26.4% | -18.5% | 8.5% | 9.95%
C(/C=N/NC1=NCCCN1)=N\NC1=NCCCN1 | -3.5% | -15.2% | -14.6% | 10.9% | -33.1% | -14.2%
N[C@@H](CCC(=O)NC(Cc1ccccc1)C(=O)NCP(=O)(O)O)C(=O)O (stereo partly specified) | -60.9% | -17.9% | -45.9% | -1.75% | -10.5% | -55.4%
CC(=O)OC12C=CC(=O)N1c1ccccc1C(=O)O2 (stereo unspecified) | 18.4% | 8.8% | 25% | 29.2% | 13.8% | 42.4%
COC(=O)c1ccccc1C1CN=NC12Cc1ccc3c(c1C2=O)CCC3 (stereo unspecified) | -0.85% | -3.55% | 1.75% | -7.3% | 7.1% | 16.7%
Cc1ccc2c(c1-c1ccccc1)C(=O)OC2 | -5.4% | -3.05% | 2.15% | 5.35% | 6.25% | -3.3%
CN1c2ccccc2C(=O)NC12CCN(Cc1ccccc1)CC2 | -30.2% | -16.3% | -12.8% | 0.75% | 12.3% | -21.2%
NC(=O)N/N=C/C(Cc1ccccc1)=N/OCc1ccccc1 | -6.9% | -1.8% | -0.45% | -17.6% | 16.4% | -1.75%
O=C(O)c1ccccc1CC(Cc1ccc2c(c1)CCC2)C(=O)O (stereo unspecified) | -7.55% | -2.25% | -37% | -5.15% | -17.6% | -6%
CSCCC(C(=O)O)N(C)C (stereo unspecified) | -4.3% | -21.3% | -17.3% | -2.9% | -19.6% | -18%
O=C(CCc1ccc(O)cc1)c1c(O)cc(O)cc1O | -5.3% | -29.9% | -11.3% | 12.9% | -11.2% | -9.05%
CN(C)CCCN | -11.3% | -4.4% | 3% | -30.8% | 5.7% | 1.5%
COc1cc2c(cc1OC)C(c1ccc([N+](=O)[O-])c(C)c1)=NCC2 | 28.1% | -15.7% | 39.5% | 15.3% | 19.4% | 0.25%
C(=N\N(CCCCN(/N=C/c1ccccc1)c1ccccc1)c1ccccc1)/c1ccccc1 | 38.5% | 11.2% | 13.8% | 21.8% | -11.8% | 23.9%
CCC(/C=C/c1ccccc1)=N\NC(=O)c1ccc(Cl)cc1 | 16.2% | 5.5% | 7.5% | 1.7% | 19.9% | 7.95%
Cc1ccc(S(=O)(=O)N2CCCN(S(=O)(=O)c3ccc(C)cc3)COC2)cc1 | 4.1% | 11.6% | -8.4% | 3.1% | -10.4% | -1.25%
O=CC(CO)CC(C=O)n1cnc2c(=O)[nH]cnc21 (stereo unspecified) | -11.2% | -16.1% | -15.2% | 2.55% | -9.45% | 1.95%
